In the supplement of paper PMC11732987, “Enantioselective OTUD7B fragment discovery through chemoproteomics screening and high-throughput optimisation” (Communications Chemistry, 2025):

Columns and labels:
Assay in all cases: log2 ratio of Biotin-Ahx-Ub-VS probe labelling (fragment/DMSO); higher = less target engagement (more negative = stronger competition), active = hit call of the paper (q ≤ 0.05, log2 ratio ≤ -1)
Conditions in all cases: compound concentration: 200 uM; treatment time: 3 h
USP42 = biological target: T1, USP42 (UniProt Q9H9J4)
T1 sequence (whole entry): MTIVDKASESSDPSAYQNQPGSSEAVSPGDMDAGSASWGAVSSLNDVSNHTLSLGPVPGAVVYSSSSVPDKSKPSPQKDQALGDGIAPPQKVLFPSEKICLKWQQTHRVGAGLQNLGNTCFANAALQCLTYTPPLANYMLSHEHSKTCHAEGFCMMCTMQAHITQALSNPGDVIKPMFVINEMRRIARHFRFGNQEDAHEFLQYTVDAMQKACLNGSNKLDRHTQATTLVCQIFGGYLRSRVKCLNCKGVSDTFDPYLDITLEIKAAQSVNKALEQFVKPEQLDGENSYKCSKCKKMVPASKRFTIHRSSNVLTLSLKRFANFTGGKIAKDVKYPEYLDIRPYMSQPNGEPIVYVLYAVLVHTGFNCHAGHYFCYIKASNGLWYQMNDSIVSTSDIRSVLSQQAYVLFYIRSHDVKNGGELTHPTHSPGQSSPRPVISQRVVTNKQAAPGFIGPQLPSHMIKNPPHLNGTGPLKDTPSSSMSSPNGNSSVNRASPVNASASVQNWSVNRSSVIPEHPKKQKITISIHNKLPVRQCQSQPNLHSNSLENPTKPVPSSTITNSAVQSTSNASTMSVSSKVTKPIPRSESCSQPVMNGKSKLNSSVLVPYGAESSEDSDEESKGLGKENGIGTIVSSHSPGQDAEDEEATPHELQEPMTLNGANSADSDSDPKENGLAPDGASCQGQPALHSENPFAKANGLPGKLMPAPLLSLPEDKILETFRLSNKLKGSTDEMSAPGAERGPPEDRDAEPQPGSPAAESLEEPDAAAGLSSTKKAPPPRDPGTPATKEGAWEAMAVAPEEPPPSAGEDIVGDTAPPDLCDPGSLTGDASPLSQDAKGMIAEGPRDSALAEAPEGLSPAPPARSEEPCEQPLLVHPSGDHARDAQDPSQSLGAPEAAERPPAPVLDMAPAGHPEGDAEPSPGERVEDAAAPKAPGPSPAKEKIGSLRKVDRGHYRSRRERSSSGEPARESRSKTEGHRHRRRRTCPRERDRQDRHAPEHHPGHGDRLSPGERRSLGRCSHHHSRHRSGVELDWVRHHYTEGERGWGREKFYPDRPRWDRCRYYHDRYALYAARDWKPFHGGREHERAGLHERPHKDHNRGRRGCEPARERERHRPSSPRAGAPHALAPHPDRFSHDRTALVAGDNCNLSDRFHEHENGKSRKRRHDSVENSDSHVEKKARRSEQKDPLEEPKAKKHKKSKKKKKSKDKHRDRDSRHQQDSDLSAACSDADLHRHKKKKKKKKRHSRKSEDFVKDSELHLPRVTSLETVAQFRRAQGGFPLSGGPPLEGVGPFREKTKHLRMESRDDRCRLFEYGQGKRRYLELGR
Outline: (§1)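 HEK293T lysate in Tris/CHAPS/IGEPAL buffer with protease inhibitors (495 µg per sample) was given fragment at 200 µM or vehicle for 3 h, in triplicate. It then received Biotin-Ahx-Ub-VS at 0.5 µM final for 1 h. Labelled DUBs were NeutrAvidin-enriched, digested with LysC and trypsin, and run by diaPASEF LC-MS/MS. Values are average log2 fragment/vehicle ratios by unpaired t-test on global-median-normalised Spectronaut quantities of proteins with ≥2 unique peptides.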

USP46 = USP46 (UniProt P62068)
USP46, sequence (P62068 whole entry): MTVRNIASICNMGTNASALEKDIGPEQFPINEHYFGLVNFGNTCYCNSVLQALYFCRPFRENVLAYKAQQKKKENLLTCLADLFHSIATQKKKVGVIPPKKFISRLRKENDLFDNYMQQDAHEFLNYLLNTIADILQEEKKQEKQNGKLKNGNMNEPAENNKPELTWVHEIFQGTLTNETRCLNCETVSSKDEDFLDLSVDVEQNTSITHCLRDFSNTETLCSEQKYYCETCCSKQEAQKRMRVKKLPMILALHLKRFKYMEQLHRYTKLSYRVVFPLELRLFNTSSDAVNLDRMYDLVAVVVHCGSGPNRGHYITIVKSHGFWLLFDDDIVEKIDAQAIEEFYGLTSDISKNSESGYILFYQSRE
Outline: as §1

USP47 = biological target: T2, USP47 (UniProt Q96K76)
T2 sequence (whole entry): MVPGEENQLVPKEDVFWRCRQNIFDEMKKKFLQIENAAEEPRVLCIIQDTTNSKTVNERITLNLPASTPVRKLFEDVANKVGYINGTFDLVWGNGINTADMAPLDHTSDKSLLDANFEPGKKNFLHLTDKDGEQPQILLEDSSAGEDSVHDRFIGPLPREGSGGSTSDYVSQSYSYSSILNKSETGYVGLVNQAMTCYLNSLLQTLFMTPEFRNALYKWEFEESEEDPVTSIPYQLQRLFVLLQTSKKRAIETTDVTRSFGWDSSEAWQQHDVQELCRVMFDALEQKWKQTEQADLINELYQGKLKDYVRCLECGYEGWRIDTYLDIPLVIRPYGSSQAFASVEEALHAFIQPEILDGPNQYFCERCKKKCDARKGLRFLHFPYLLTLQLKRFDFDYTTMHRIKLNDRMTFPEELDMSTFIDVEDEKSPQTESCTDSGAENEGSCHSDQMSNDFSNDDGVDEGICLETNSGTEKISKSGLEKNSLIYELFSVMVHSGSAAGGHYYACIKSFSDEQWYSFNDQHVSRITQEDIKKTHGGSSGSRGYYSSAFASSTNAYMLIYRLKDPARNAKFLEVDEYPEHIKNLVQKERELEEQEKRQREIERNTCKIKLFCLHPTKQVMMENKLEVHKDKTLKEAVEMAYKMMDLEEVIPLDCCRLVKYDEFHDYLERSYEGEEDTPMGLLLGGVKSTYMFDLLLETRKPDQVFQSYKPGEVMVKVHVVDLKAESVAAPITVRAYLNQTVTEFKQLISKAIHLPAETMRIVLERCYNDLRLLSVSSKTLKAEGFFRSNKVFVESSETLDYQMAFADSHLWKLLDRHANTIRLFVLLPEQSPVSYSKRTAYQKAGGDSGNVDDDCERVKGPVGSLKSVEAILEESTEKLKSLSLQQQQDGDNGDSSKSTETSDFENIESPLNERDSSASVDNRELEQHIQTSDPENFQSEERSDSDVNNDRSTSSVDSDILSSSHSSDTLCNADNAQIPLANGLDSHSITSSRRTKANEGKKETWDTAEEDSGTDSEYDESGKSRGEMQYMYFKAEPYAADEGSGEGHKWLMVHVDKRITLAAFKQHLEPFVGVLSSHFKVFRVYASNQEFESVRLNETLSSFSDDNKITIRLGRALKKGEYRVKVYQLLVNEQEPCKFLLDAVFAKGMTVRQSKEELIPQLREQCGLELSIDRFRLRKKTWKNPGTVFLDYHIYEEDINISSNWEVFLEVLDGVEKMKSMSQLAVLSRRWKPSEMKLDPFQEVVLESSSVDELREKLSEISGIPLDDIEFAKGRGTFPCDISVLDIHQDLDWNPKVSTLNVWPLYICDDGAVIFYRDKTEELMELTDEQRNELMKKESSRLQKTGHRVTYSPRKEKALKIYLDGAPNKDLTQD
Outline: as §1

USP48 = biological target: T3, USP48 (UniProt Q86UV5)
T3 sequence (whole entry): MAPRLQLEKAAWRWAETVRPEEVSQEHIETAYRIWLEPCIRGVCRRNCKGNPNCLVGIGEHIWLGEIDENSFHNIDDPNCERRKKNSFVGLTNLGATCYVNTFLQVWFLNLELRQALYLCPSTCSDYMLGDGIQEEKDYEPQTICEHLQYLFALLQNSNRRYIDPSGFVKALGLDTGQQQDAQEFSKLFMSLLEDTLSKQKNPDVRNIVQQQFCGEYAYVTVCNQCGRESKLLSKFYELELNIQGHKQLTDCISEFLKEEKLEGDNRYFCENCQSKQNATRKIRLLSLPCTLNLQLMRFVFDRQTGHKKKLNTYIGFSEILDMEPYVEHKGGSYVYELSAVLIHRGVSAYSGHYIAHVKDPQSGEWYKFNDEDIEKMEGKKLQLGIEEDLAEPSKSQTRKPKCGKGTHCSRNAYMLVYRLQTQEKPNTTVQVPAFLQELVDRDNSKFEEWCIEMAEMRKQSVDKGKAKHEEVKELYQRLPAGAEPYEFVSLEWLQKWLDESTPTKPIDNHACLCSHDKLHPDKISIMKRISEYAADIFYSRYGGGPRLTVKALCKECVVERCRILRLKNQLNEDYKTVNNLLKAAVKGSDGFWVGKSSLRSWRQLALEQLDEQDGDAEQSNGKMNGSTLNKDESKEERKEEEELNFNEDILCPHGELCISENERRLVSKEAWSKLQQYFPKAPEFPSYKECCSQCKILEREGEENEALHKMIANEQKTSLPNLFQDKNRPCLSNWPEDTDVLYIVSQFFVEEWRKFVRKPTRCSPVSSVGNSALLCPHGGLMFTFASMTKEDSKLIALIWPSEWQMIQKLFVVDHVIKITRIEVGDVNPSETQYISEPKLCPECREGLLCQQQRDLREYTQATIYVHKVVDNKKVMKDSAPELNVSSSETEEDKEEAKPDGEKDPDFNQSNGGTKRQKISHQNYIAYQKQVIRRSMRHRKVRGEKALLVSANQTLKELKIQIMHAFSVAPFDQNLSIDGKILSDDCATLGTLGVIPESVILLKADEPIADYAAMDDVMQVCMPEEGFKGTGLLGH
Outline: as §1

USP5 = biological target: T4, USP5 (UniProt P45974)
T4 sequence (whole entry): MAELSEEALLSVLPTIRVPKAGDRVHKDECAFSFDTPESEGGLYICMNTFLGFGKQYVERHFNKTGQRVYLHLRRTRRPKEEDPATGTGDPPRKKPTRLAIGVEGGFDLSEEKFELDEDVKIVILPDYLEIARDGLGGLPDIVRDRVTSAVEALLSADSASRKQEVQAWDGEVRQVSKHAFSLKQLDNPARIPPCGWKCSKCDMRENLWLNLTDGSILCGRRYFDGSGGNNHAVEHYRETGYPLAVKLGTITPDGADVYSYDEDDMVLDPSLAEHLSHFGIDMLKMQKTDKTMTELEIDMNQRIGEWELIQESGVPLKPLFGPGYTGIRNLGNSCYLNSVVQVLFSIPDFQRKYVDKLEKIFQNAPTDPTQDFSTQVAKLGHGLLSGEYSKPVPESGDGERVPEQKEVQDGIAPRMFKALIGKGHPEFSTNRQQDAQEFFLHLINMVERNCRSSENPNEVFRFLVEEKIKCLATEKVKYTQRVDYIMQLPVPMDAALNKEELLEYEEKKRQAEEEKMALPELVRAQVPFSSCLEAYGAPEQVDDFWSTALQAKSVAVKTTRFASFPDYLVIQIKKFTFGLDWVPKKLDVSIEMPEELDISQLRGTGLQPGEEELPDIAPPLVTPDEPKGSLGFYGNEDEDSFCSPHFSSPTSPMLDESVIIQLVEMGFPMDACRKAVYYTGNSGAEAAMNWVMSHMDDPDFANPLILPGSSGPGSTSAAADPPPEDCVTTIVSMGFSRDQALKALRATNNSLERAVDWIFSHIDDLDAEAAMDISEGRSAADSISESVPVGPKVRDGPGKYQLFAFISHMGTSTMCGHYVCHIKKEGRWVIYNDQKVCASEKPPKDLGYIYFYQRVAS
Outline: as §1

USP54 = USP54 (UniProt Q70EL1)
Outline: as §1

USP7 = USP7 (UniProt Q93009)
USP7, sequence (Q93009 whole entry, looked up): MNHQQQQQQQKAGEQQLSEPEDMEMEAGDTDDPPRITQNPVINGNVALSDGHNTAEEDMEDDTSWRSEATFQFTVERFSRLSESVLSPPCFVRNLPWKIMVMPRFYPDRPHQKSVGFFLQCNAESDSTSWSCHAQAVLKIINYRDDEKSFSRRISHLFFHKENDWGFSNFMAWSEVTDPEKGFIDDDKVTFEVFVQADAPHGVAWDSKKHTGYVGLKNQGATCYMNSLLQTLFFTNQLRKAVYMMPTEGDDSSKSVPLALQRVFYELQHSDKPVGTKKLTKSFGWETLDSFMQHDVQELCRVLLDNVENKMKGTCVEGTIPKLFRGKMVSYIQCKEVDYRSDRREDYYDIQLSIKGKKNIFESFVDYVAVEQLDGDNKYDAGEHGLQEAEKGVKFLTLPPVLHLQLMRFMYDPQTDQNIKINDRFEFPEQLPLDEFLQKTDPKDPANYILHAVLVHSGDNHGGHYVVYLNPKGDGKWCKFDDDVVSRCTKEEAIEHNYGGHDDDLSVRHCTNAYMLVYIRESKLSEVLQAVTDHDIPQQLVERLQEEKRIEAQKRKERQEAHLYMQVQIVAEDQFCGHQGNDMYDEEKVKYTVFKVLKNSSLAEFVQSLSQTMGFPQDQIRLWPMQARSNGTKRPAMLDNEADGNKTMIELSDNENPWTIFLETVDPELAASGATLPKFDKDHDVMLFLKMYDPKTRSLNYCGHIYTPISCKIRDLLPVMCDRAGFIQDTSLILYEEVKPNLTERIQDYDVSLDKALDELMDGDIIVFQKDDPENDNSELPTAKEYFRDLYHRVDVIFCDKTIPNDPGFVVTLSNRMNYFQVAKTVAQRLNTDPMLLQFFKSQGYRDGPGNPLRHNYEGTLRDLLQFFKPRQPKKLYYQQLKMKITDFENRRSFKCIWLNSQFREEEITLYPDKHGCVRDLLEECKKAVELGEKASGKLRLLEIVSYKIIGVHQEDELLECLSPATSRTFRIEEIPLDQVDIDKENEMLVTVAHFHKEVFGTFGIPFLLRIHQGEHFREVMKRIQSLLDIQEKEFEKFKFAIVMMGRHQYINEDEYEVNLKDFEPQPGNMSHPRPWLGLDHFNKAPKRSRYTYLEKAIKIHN
Outline: as §1

USP8 = biological target: T5, USP8 (UniProt P40818)
T5 sequence (whole entry): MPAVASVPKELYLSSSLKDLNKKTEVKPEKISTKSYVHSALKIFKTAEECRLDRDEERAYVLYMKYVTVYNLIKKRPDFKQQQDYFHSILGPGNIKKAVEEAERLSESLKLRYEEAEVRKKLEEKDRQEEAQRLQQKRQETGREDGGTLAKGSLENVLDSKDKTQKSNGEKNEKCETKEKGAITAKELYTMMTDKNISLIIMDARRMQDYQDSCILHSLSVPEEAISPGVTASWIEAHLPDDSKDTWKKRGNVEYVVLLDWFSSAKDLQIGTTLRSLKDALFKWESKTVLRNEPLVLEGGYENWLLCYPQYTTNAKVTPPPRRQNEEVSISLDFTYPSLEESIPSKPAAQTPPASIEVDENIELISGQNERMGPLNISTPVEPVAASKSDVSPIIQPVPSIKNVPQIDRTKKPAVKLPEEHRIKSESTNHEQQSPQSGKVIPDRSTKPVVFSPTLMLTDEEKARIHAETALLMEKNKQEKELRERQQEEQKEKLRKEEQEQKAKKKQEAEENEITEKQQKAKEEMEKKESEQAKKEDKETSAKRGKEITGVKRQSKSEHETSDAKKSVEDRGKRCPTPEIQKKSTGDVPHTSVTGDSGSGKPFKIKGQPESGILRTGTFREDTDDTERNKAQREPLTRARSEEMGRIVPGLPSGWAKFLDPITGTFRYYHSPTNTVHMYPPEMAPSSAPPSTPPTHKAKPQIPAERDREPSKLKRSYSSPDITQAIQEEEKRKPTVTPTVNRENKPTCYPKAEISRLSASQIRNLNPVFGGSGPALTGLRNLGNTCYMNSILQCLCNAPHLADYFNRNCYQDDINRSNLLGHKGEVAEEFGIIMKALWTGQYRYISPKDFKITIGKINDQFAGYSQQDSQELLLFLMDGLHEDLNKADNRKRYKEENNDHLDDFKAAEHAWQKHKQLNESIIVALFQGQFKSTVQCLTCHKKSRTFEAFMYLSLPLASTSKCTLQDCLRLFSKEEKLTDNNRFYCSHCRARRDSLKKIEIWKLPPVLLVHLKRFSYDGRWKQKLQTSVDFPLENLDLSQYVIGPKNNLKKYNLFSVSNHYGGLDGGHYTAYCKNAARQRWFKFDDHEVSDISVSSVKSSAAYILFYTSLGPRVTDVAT
Outline: as §1

USP9X = USP9X (UniProt Q93008)
USP9X, sequence (Q93008 whole entry): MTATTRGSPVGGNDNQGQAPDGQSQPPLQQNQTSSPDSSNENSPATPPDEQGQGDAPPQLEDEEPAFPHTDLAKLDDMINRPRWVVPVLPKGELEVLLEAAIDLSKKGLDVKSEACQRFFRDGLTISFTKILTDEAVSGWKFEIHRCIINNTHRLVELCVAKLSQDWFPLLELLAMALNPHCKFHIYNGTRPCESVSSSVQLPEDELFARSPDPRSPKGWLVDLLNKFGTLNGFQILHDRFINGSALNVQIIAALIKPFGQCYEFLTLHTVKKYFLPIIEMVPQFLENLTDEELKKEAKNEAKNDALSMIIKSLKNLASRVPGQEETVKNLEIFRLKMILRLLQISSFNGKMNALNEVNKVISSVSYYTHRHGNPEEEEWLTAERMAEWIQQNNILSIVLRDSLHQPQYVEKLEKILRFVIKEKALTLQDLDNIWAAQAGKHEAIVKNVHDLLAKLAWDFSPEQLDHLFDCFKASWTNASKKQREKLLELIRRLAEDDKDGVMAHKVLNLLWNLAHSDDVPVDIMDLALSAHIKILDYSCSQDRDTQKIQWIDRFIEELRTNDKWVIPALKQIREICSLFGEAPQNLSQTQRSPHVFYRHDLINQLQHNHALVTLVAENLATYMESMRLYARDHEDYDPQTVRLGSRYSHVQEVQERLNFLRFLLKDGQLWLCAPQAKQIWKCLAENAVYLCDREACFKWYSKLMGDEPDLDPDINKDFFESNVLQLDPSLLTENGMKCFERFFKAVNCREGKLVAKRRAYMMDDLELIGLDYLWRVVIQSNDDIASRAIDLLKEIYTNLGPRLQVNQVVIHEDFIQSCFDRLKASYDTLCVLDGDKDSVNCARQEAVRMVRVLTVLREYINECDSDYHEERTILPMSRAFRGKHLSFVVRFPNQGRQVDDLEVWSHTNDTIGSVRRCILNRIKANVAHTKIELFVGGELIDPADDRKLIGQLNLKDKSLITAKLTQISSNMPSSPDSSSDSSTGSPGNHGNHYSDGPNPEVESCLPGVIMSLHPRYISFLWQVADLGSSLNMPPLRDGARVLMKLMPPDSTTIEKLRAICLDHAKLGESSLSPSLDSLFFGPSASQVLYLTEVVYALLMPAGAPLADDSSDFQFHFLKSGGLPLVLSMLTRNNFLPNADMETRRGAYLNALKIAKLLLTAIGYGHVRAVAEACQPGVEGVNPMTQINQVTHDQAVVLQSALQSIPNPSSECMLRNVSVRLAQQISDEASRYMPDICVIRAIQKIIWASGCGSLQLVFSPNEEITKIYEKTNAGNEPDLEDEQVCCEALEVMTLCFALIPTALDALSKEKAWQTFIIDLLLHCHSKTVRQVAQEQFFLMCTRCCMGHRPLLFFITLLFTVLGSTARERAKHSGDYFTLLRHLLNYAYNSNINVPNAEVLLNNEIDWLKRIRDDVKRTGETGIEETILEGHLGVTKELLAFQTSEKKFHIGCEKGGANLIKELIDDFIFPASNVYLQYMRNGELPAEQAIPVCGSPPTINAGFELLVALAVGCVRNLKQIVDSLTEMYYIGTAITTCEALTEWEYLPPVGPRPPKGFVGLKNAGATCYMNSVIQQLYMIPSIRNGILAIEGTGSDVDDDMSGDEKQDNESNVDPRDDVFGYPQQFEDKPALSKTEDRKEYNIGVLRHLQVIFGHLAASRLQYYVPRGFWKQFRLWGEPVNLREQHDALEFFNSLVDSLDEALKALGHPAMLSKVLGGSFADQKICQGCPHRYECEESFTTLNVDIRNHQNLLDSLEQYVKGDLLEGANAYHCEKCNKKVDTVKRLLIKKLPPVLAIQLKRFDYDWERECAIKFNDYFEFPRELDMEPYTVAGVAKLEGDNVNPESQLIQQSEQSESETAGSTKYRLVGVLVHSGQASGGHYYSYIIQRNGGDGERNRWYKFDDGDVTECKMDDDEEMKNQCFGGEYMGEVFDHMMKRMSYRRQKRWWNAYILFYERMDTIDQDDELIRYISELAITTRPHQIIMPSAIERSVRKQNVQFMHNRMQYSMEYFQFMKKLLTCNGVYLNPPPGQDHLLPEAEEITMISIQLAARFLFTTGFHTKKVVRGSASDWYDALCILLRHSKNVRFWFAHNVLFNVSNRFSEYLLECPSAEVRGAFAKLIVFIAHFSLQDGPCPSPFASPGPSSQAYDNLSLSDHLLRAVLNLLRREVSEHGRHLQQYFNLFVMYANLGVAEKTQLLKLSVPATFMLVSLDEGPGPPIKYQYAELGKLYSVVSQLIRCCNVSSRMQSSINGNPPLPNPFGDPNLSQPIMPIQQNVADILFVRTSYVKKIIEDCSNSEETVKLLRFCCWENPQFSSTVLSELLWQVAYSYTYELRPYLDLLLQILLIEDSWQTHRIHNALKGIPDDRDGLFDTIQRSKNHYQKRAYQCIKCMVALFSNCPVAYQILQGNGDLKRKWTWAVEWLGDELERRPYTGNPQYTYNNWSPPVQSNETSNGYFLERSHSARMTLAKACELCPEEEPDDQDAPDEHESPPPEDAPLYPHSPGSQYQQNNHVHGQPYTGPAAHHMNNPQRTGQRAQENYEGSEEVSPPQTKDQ
Outline: as §1

UniProt O00487 = biological target: UniProt O00487
UniProt O00487, sequence (O00487 whole entry): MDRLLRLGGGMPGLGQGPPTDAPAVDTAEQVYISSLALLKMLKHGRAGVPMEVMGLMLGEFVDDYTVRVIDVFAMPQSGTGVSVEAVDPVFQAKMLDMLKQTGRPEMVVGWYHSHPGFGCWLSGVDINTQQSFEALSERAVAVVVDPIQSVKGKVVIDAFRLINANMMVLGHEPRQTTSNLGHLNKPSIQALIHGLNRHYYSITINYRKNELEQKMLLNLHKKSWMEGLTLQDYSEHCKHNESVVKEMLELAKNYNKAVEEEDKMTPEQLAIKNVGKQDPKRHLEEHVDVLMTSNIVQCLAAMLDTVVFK
Outline: as §1

Measured: log2 ratio of Biotin-Ahx-Ub-VS probe labelling

O=C(CCl)N1CCN2C(=O)CCC2C1 (stereo not given)
inactive: USP42 -0.359 | USP46 0.247 | USP47 -0.0244 | USP48 -0.154 | USP5 0.153 | USP54 0.776 | USP7 -0.0819 | USP8 -0.376 | USP9X -0.098 | UniProt O00487 -0.0865
